This note sets out measurements from ChEMBL document CHEMBL1961873, “Compounds: GSK PKIS; Assays: Nanosyn kinase panel” (2012).

The inhibition is the change of the read-out against control, counted positive when it falls.

Test [1] concerns the target T1, Muscle, skeletal receptor tyrosine-protein kinase (Homo sapiens) (UniProt O15146).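 Note: reported value is the mean percent inhibition of MuSK kinase.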
T1 sequence (whole entry): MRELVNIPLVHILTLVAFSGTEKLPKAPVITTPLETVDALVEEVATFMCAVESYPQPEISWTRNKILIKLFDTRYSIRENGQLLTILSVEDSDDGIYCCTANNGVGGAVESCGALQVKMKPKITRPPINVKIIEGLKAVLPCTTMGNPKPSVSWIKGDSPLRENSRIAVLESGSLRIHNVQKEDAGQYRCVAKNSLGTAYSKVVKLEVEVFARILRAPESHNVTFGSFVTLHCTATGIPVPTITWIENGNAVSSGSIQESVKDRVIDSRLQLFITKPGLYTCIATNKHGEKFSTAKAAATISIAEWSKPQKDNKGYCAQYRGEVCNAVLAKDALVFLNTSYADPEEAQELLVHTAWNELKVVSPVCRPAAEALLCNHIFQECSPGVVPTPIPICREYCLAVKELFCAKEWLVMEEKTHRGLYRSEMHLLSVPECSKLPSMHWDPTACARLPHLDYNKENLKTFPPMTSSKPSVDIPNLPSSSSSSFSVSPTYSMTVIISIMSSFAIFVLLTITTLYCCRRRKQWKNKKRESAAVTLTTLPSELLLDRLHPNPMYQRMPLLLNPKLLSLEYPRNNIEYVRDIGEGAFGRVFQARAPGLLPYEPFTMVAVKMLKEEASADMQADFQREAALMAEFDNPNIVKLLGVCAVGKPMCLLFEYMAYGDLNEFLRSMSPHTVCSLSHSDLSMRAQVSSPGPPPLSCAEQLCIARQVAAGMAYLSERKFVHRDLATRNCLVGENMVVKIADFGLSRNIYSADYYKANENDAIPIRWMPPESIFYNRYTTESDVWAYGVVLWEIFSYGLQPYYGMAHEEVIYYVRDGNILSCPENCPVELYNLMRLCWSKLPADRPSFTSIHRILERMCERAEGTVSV
The note with it: at 1 µM.

In test [2] the target is Platelet-derived growth factor receptor alpha (Homo sapiens) (UniProt P16234). The note with it: at 0.1 µM.
For test [3] the target is unchanged. The note with it: at 1 µM.
Test [4] has as its system Platelet-derived growth factor receptor alpha (Homo sapiens), P16234 [D842V]. The settings on record: at 0.1 µM.
Test [5] has the same test system. The note with it: at 1 µM.
For test [6], the system named is Platelet-derived growth factor receptor alpha (Homo sapiens), P16234 [T674I]. The settings on record: at 0.1 µM.
Test [7] shares this test system. The note with it: at 1 µM.
For test [8], the system named is Platelet-derived growth factor receptor alpha (Homo sapiens), P16234 [V561D]. The settings on record: at 0.1 µM.
Test [9] has the same test system. The note with it: at 1 µM.
For test [10], the target named is Platelet-derived growth factor receptor beta (Homo sapiens) (UniProt P09619). The note with it: at 0.1 µM.
Test [11] shares this target. The settings on record: at 1 µM.
For test [12], the target named is Tyrosine-protein kinase FRK (Homo sapiens) (UniProt P42685). The note with it: at 0.1 µM.
For test [13] the target is unchanged. The settings on record: at 1 µM.
Test [14] has as its target Protein-tyrosine kinase 2-beta (Homo sapiens) (UniProt Q14289). The settings on record: at 0.1 µM.
Test [15] shares this target. The note with it: at 1 µM.
For test [16], the target named is Proto-oncogene tyrosine-protein kinase receptor Ret (Homo sapiens) (UniProt P07949). The note with it: at 0.1 µM.
Test [17] shares this target. The note with it: at 1 µM.
Test [18] relates to Proto-oncogene tyrosine-protein kinase receptor Ret (Homo sapiens), P07949 [V804L]. The settings on record: at 0.1 µM.
Test [19] shares this test system. The settings on record: at 1 µM.
The subject of test [20] is Proto-oncogene tyrosine-protein kinase receptor Ret (Homo sapiens), P07949 [Y791F]. The note with it: at 0.1 µM.

Tyrosine-protein kinase FRK (Homo sapiens), sequence (P42685 whole entry): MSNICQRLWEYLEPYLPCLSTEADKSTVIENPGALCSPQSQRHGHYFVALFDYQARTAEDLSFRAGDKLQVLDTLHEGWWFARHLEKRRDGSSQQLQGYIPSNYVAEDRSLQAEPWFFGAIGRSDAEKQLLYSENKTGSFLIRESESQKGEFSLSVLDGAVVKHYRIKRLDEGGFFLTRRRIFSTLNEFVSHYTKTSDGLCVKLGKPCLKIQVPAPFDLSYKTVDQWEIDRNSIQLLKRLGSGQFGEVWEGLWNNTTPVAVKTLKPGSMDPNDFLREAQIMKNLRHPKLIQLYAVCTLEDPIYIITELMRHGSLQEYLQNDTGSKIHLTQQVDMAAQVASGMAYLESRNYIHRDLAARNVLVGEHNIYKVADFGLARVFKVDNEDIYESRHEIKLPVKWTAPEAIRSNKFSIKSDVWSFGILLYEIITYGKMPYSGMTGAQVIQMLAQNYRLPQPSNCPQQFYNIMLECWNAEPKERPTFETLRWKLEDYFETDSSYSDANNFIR
Protein-tyrosine kinase 2-beta (Homo sapiens), sequence (Q14289 whole entry, looked up): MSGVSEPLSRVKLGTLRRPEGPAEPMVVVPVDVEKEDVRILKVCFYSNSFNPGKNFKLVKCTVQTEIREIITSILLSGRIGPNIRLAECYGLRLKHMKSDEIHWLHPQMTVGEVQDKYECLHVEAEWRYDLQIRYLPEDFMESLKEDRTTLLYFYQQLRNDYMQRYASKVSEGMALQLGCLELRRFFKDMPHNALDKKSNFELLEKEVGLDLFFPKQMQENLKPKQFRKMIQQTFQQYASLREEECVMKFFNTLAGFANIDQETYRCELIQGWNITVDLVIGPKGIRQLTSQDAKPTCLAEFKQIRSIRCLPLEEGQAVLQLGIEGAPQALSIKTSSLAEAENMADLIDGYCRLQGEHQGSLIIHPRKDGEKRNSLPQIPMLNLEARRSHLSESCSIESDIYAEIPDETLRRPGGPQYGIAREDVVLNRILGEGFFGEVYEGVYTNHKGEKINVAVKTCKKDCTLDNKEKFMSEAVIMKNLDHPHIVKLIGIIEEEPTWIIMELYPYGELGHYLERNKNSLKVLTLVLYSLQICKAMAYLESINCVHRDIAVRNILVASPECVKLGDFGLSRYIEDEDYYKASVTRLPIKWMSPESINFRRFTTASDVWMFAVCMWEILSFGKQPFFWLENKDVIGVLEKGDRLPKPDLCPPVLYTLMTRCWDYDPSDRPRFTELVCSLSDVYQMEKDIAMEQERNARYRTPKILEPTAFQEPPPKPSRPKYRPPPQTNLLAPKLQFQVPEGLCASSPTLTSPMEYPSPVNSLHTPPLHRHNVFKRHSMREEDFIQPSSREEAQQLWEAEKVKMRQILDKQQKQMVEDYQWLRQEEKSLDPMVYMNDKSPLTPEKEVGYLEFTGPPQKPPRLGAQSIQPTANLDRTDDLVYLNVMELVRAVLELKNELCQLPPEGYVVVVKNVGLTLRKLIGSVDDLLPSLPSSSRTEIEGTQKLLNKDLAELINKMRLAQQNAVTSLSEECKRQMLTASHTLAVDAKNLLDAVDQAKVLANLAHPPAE
Proto-oncogene tyrosine-protein kinase receptor Ret (Homo sapiens), sequence (P07949 whole entry): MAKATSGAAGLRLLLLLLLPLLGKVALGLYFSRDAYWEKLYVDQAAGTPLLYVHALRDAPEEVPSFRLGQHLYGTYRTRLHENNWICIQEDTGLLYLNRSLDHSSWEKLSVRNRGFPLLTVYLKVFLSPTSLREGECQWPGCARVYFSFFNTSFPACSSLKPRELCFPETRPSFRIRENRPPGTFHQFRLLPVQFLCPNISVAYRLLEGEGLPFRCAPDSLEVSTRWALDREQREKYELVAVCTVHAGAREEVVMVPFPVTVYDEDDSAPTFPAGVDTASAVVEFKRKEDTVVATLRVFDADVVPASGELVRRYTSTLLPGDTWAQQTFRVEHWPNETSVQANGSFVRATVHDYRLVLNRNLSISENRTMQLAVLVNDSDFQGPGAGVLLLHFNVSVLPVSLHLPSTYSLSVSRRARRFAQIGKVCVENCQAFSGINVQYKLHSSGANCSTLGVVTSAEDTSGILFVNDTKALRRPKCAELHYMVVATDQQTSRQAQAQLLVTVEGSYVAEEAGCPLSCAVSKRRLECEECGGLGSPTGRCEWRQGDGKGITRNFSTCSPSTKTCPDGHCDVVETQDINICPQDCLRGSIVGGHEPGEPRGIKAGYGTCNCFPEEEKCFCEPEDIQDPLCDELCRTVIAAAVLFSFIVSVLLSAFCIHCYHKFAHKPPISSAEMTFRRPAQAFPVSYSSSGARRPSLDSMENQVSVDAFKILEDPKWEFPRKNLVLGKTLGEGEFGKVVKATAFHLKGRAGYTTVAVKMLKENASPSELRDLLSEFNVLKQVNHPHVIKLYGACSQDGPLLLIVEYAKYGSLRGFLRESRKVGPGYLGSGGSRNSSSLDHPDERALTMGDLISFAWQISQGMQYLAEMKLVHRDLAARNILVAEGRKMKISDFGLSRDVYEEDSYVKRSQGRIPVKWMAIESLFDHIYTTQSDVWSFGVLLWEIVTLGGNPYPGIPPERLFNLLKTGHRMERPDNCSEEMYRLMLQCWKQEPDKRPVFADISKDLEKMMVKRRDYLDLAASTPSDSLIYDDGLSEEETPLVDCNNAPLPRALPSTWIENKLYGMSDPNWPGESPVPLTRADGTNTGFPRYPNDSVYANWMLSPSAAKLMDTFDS
Platelet-derived growth factor receptor alpha (Homo sapiens), P16234 [T674I], sequence (P16234 whole entry T674I): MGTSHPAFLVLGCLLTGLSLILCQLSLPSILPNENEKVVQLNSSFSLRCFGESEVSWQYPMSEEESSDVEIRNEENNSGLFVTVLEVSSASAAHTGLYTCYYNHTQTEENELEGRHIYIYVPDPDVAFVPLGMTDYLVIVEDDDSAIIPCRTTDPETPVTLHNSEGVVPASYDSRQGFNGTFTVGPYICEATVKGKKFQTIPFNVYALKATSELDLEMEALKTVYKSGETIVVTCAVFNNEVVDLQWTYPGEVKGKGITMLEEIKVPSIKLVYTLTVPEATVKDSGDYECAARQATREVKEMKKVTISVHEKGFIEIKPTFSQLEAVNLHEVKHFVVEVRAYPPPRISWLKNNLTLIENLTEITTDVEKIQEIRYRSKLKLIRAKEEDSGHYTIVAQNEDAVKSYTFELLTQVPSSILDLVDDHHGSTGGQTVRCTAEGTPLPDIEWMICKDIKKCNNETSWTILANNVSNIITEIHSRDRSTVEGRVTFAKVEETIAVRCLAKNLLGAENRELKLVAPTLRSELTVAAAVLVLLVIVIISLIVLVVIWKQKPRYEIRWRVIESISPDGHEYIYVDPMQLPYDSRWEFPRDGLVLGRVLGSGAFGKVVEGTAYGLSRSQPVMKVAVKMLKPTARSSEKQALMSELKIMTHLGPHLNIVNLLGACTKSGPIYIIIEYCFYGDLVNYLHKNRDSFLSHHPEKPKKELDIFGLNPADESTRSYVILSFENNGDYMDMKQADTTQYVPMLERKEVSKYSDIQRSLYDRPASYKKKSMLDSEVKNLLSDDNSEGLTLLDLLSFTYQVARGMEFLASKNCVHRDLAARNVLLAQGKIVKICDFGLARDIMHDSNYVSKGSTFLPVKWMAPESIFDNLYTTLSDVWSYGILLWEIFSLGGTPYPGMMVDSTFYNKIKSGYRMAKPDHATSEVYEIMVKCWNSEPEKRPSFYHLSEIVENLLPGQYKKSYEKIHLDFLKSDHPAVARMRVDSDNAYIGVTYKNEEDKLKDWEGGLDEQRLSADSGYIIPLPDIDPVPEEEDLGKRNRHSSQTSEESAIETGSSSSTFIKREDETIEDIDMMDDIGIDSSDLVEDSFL
Platelet-derived growth factor receptor beta (Homo sapiens), sequence (P09619 whole entry): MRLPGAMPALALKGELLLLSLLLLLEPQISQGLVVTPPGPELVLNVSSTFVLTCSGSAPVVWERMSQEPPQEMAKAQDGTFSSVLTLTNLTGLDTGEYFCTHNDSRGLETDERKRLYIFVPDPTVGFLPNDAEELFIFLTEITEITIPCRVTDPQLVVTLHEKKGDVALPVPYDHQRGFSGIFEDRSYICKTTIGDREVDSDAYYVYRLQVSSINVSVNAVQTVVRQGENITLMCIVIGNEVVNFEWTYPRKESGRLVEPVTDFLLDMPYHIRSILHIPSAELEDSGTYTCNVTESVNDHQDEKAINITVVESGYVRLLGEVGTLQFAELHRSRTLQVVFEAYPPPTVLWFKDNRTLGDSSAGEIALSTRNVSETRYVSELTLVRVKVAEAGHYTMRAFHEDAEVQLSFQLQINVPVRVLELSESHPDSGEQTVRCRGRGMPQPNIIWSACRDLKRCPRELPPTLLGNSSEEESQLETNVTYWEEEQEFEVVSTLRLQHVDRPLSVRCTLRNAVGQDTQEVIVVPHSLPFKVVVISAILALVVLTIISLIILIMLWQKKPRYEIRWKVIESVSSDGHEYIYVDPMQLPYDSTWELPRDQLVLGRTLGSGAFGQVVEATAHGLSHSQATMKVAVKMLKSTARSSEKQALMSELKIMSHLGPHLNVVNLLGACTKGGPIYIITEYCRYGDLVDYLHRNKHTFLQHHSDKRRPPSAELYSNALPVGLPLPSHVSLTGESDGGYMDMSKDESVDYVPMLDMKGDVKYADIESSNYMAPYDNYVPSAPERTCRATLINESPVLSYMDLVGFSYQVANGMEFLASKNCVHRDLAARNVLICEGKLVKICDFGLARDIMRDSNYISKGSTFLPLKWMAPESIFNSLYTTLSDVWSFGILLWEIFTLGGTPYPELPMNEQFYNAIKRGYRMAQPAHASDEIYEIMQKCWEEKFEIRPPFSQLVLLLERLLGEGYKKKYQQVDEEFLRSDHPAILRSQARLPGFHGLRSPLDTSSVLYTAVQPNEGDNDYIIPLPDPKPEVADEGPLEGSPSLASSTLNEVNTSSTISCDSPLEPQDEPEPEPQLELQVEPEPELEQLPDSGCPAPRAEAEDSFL

In the case of `COc1cc2ncn(-c3cc(OCc4ccccc4C(F)(F)F)c(C(N)=O)s3)c2cc1OC`, the inhibition in [1] is 32.7%; in test [2], 47.1%; in test [3], 83.5%; in test [4], 29.5%; in test [5] it was 79.9%; in [6], 19.1%. For the same molecule, the inhibition was 68% in test [7]; 36.6% in test [8]; 84.9% in [9]; 45% in test [10]; 83.5% in test [11]; 3.08% in test [12]. Further, the inhibition in test [13] worked out at 3.46%; in [14], 2.32%; in test [15], 19.4%; in test [16] it was 14.5%; in test [17] it was 41.6%; in test [18], 10.4%. Further, the inhibition in test [19] worked out at 34.3%; in test [20] it was 17.9%.
With `CN(C)c1cc2c(Nc3ccc4nc(Cc5ccccc5)[nH]c4c3)ncnc2cn1`, the inhibition stood at 0.22% in test [1]; 9.58% in [2]; 24.4% in test [3]; 4.07% in [4]; 5.67% in test [5]; 5.35% in test [6]. In addition, the inhibition was 6.9% in [7]; 5.97% in test [8]; 22.8% in test [9]; 5.76% in test [10]; 12.1% in test [11]; -0.33% in [12]. The inhibition in test [13] is 3.88%; in test [14], 15.7%; in test [15], 11.8%; in test [16] it was 7.21%; in test [17], 13.2%; in test [18], 3.89%. Further, the figures for the inhibition in [19] and in [20] were 7.59% and 6.91%, respectively.
For the molecule `Cc1ccc(C(=O)NC2CCCCC2)cc1-c1ccc(C(=O)NCC2CC2)cc1`, the inhibition came to 8.57% in test [1]; 12.3% in test [2]; 12.8% in test [3]; 2.47% in test [4]; 1.67% in [5]; 4.09% in test [6]. In addition, the inhibition is -1.01% in test [7]; 1.21% in test [8]; 17.2% in test [9]; 6.66% in test [10]; 9.04% in [11]; 0.19% in [12]. In addition, the inhibition in test [13] came out at 0.68%; in test [14], 3.32%; in test [15], 9.58%; in test [16] it was 5.5%; in test [17], 7.84%; in [18], 5.44%. In addition, the figures for the inhibition in test [19] and in [20] were 4.79% and 10.8%, respectively.
Turning to `Nc1nc(-c2ccccn2)c(-c2ccc3ncccc3n2)s1`, the inhibition in test [1] was 4.69%; in test [2] it was 5.63%; in [3], 11.4%; in test [4], 1.02%; in [5] it was 1.79%; in [6] it was 3.45%. Also, the inhibition in [7] was 7.4%; in test [8] it was -0.56%; in test [9], -1.5%; in test [10], 6.46%; in test [11], 7.71%; in test [12], 2.13%. Besides, the inhibition in [13] was found to be 1.57%; in test [14] it was 8.82%; in [15] it was 12.2%; in [16] it was 1.19%; in test [17], 4.76%; in test [18], 1.3%. For the same molecule, the inhibition was found to be 5.95% in test [19] and 2.3% in test [20].
For the molecule `CS(=O)(=O)CCN(CC#N)Cc1ccc(-c2ccc3ncnc(Nc4ccc(OCc5cccc(F)c5)c(Cl)c4)c3c2)o1`, the inhibition in test [1] is 1.87%; in [2], 5.88%; in test [3], 10.3%; in [4], 1.15%; in test [5], 3.78%; in test [6] it was 1.63%. For the same molecule, the inhibition is 5.75% in test [7]; 1.15% in [8]; 4.06% in test [9]; 4.64% in test [10]; 6.45% in [11]; 1.47% in test [12]. Further, the inhibition in test [13] was 2.48%; in test [14], 3.85%; in test [15], 9.33%; in [16], 0.24%; in [17] it was 2.76%; in [18], 1.02%. In addition, the inhibition in [19] is 3.35%; in [20], 2.36%.
On to `COc1cc2ncn(-c3cc(O[C@H](C)c4ccccc4Cl)c(C(N)=O)s3)c2cc1OC`, for which the inhibition in test [1] came out at 78.2%; in test [2], 73.2%; in test [3], 100%; in test [4], 42.1%; in test [5], 88.2%; in test [6], 56.5%. The inhibition in test [7] is 97.2%; in test [8], 50.5%; in [9] it was 87.3%; in [10], 59.7%; in [11] it was 95.3%; in [12] it was 2.17%. Besides, the inhibition was determined as 2.07% in [13]; 10.3% in [14]; 32.2% in test [15]; 18.2% in [16]; 51.8% in [17]; 19.5% in [18]. For the same molecule, the values for the inhibition in test [19] and in [20] were 54.8% and 20.7%, respectively.
